Bioassay records: PubChem, several laboratories
Shown are actives, neighbours in structure and some others; about 6.6% of the full set was active somewhere.
BoNT A protease: BoNT A light chain protease inhibition | multiplex microsphere protease substrate cleavage, flow cytometry | inhibition, % at 10 µM | actives 0.17% (n = 360,000)
BoNT F protease: BoNT F light chain protease inhibition | Multiplex microsphere protease cleavage assay, flow cytometry | inhibition, % at 10 µM | actives 0.22% (n = 360,000) | AID 588497; in the data active = inhibition above about 35%, passing the limit was not always enough; inconclusive = no clear call, values can overlap the other calls
Anthrax LF prot: blocks Bacillus anthracis lethal factor protease | P15917 | multiplex microsphere protease cleavage assay, LF | inhibition, % at 10 µM | actives 0.12% (n = 360,000) | AID 588501
Bead autofluor: counter-screen for toxin protease inhibitors: compound fluorescence. compound autofluorescence counterscreen, microsphere flow cytometry; hits give high values. fluorescence intensity (test concentration not listed). actives 3.1% (n = 360,000); in the data active = fluorescence intensity above about 16000; inconclusive = no clear call, values can overlap the other calls
GDH-TPI inh: GDH-TPI coupled enzyme inhibition counter-screen; inhibition, % at 4.8 µM; GDH-TPI coupled enzyme counterscreen, NADH absorbance; actives 1.2% (n = 360,000); AID 588335; in the data active = inhibition above about 30%
Mtb FBA inh: Mtb fructose-bisphosphate aldolase inhibition; inhibition, % at 1 µM; actives 2.3% (n = 360,000); P9WQA3; AID 588726; purified M. tuberculosis FBA, fluorescence read-out; in the data active = inhibition above about 27%
Target sequence (P9WQA3 whole entry, looked up): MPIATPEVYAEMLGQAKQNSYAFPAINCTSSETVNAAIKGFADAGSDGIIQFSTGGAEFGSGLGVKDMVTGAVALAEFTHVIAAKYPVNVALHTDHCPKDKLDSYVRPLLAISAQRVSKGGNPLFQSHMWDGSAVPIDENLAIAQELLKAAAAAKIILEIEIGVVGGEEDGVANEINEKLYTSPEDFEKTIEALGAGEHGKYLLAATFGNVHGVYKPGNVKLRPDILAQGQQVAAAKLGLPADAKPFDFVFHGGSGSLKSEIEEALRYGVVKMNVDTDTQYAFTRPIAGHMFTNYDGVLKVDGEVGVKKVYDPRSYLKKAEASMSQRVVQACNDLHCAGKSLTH
Large screens that a line does not name were inactive. Cut-off read from the data, not from the text of the source, unless noted: active = inhibition above about 30%; inconclusive = no clear call, values can overlap the other calls; inactive = below that.

CCO/C(=C/c1sc2ccc(OC)cc2[n+]1CCCS(=O)(=O)[O-])CC	none
O=C1NCCCC2c3c(cc(Br)c(O)c3Br)OC12N1CCOCC1 (stereo not drawn)	Bead autofluor 20273
Cc1ccc(N2CC(C(=O)N3CCC(C(=O)Nc4nnc(C(C)(C)C)s4)CC3)CC2=O)cc1 (stereo not drawn)	none
CCCOc1ccc(CSc2nnc(CCC)n2N)cc1	none
CC1=CS/C(=C(/C#N)C(=O)N2CCCCC2)N1c1ccccc1	GDH-TPI inh 45
CC(=O)N1N=C(c2ccc(C)o2)CC1c1ccc(F)cc1 (stereo not drawn)	GDH-TPI inh 71
Cc1ccc(C(=O)N/C(=C\c2ccc(-c3ccc(Br)cc3)o2)C(=O)NCCCN(C)C)cc1	none
Cc1ccccc1NC(=O)N1CCCC(c2nc(-c3ccc(C(C)C)cc3)no2)C1 (stereo not drawn)	Bead autofluor 23120
COc1ccccc1OCC(=O)NCC1CCCCC1	Bead autofluor 23960
CCOc1ccc(S(=O)(=O)N2CCCC(C(=O)N3CCOCC3)C2)cc1Cl (stereo not drawn)	none
C=CCn1c(O)c(C=Nc2c(C)n(C)n(-c3ccccc3)c2=O)c(=O)[nH]c1=O	BoNT F protease inconclusive
CC(C)CCn1c(N)c(C(=O)NCc2cccs2)c2nc3ccccc3nc21	none
Cc1noc(/C=C/N(C)C)c1S(=O)(=O)N1CCCC(C(=O)Nc2ccc(F)cc2F)C1 (stereo not drawn)	GDH-TPI inh 39.3
Cc1cc(=O)oc2c3c(cc(OCC(=O)NCCC(=O)O)c12)OC(C)(C)CC3	Mtb FBA inh active
Cc1ccc(C(=O)C(C)OC(=O)CNS(=O)(=O)c2ccc(C)cc2)cc1 (stereo not drawn)	none
N#CC1C(=O)Nc2cccnc21 (stereo not drawn)	Mtb FBA inh active
C/C(=N\NC(=O)c1ccc(NS(=O)(=O)c2cccs2)cc1)c1ccccc1	none
O=C(NCc1cccc2[nH]ccc12)C1CCC(=O)N(CCc2ccccc2)C1 (stereo not drawn)	none
CC(=O)N1CCN(C2=NC(=O)/C(=C/c3ccc(OS(=O)(=O)c4ccccc4)cc3)S2)CC1	GDH-TPI inh 31
CN(C)S(=O)(=O)c1cccc(NC(=S)N/N=C/C2CC=CCC2)c1 (stereo not drawn)	none
Cc1cccn2c(=O)c3cc(C(=O)NCC4CCCO4)c(=N)n(CCN4CCOCC4)c3nc12 (stereo not drawn)	Mtb FBA inh 145.3
O=C(c1cc(Cl)cc(Cl)c1)N1CCC2CC1c1cc(N3CCCCC3)ccc12 (stereo not drawn)	Bead autofluor 24126
CCN1CCN(S(=O)(=O)CC2(C)C3CCC2(C)C(=O)C3Br)CC1 (stereo not drawn)	none
O=c1c(-c2nc3ccccc3s2)cccn1Cc1ccc(Cl)cc1	Mtb FBA inh 142
COc1ccc(C2C(C(=O)O)CC(=O)N2C2CCCCC2)cc1 (stereo not drawn)	BoNT A protease inconclusive, Bead autofluor 20476
CNC(=S)NNC(=O)c1cccn(Cc2cccc(Cl)c2)c1=O	Bead autofluor 24235
OCCN(Cc1ccccc1)Cc1ccc(C(F)(F)F)cc1	none
CCOC(=O)Cc1nc2ccccc2n(CC#N)c1=O	none
CCCCn1c(O)c(C(C)=Nc2ccc(OCC)cc2)c(=O)[nH]c1=O	none
COc1ccc(NC(=O)C(CC(C)C)NC(=O)C2CCCCC2)c(OC)c1 (stereo not drawn)	none
O=C(N=Nc1c(O)[nH]c2ccccc12)c1cc(-c2cccs2)[nH]n1	GDH-TPI inh 35
CCC(=O)Nc1ccc(S(=O)(=O)N2CCCCC2)cc1OC	none
Cc1nc(NC(=O)c2oc3ccccc3c2C)sc1C(=O)N(C)C	Bead autofluor 24342, GDH-TPI inh 32.4
COc1ccc(/C=C(/NC(=O)c2ccccc2)C(=O)N/N=C/c2ccncc2)cc1	GDH-TPI inh 35
COc1ccc(/C=C2/SC(=O)N(CCC(=O)Nc3ccc(S(=O)(=O)Nc4nccs4)cc3)C2=O)cc1	GDH-TPI inh 33.8
CCCCC(O)(CCN1CCOCC1)c1ccc(Cl)cc1 (stereo not drawn)	Bead autofluor 21851
Cc1nn(CCC(=O)O)c2nc(-c3cccnc3)cc(C(F)(F)F)c12	none
Cc1ccc(C(=O)NCc2cccnc2)cc1S(=O)(=O)Nc1ccccc1	none
C/C=C/c1ccc(OCCCCN2C(=O)NC(C)(C)C2=O)c(OC)c1	none
COc1ccc(-c2c(-c3cc(OC)cc(OC)c3)n(C)c3ccc(-c4cnc(OC)nc4)cc23)cc1	none
CCCCc1nc2ccccc2c(=O)n1-c1ccc(Cl)cc1[N+](=O)[O-]	BoNT A protease inconclusive, Bead autofluor 22486
CCNc1nc(C)c(CN(C(C)=O)c2ccccc2)nc1C#N	Mtb FBA inh 125.9
CN(C)CCNC(=O)CCn1nc(-c2ccc(Cl)cc2)ccc1=O	none
C=CCN1CCN(C(CCC)c2nnnn2Cc2ccco2)CC1 (stereo not drawn)	none
COc1ccc(C(=O)COC(=O)c2cc(S(=O)(=O)N3CCCCC3)ccc2N2CCOCC2)c(OC)c1	none
Cc1c(C)c2ccc(OCC(=O)N3CCC[C@@H]3C(=O)O)c(C)c2oc1=O	Mtb FBA inh 128.9
CC1(CC(=O)N/N=C/c2ccc(-c3ccc(Cl)cc3)o2)OCCO1	GDH-TPI inh 55
CC(=O)NC(CSC(CC(=O)c1ccco1)c1ccc(C)cc1)C(=O)O (stereo not drawn)	GDH-TPI inh 31
CCOCCCn1c(=N)c(C(N)=S)cc2c(=O)n3cccc(C)c3nc21	Mtb FBA inh 76.9
Cc1noc(NS(=O)(=O)c2ccc(NC(=O)c3ccc(N(C)C)cc3)cc2)c1C	GDH-TPI inh 32
CNc1cc(C(=O)Nc2cccc(OCc3ccccc3)c2)ncn1	none
Cc1sc(NC(=O)CSc2nnc(N)s2)c(C#N)c1C	none
COc1ccc(N(CCC#N)C(=O)/C(C#N)=C\c2cccs2)cc1	GDH-TPI inh 37
O=C(O)C(Cc1cn[nH]n1)=NO	none
CN1CCN(S(=O)(=O)c2ccc(NC(=O)c3ccccc3Cl)cc2)CC1	none (no result: BoNT A protease, BoNT F protease, Anthrax LF prot, Bead autofluor)
CC(C)(C)c1ccccc1NC(=O)c1ccc(-n2cncn2)c([N+](=O)[O-])c1	none (no result: BoNT A protease, BoNT F protease, Anthrax LF prot, Bead autofluor)
COc1ccccc1CNC(=O)COc1cc2c(c3oc(=O)cc(C)c13)CCC(C)(C)O2	Mtb FBA inh 189
CCCOc1ccccc1C(=O)N(Cc1cccc(Br)c1)C1CCS(=O)(=O)C1 (stereo not drawn)	none
Cc1ccc2nc3c(cc(C#N)c(=O)n3-c3nccs3)c(=O)n2c1	Mtb FBA inh active
COc1ccc(CC(=O)Nc2ccc(S(=O)(=O)N3CCCCC3)cc2)cc1OC	none
COc1cccc(CNC(=O)[C@@H]2CCCN2C(=O)[C@H]2CCCCN2S(=O)(=O)c2ccc(OC)c(C)c2)c1	none (no result: GDH-TPI inh, Mtb FBA inh)
O=C(CN1CCOCC1)N/N=C/c1ccc(-c2ccc(C(=O)O)cc2)o1	GDH-TPI inh 35
O=C(c1cc(-c2ccccc2O)on1)N1CCCCCC1	none
CCCc1nc2oc3c(NCCN4CCOCC4)ncnc3c2c2c1CCCC2	none
COc1ccc(CCNC(=O)Cn2nnc(-c3cccc(OC)c3OC)n2)cc1OC	Bead autofluor 22884
N/C(=N\OC(=O)Cc1ccc(-c2ccccc2)cc1)c1ccncc1	none
